This is part of a sample that, as a whole, favours compounds with a hit. Of some 83,000 tested, about 20% had one in any assay.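 Percent growth is the endpoint: 0 to 100 indicates growth inhibition (40 means 60% inhibition), 0 means no net growth, and negative values indicate cell death.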 A number with no mark means an inactive call. The source made the active and inactive calls. How the source made its calls: active means growth percent below 10; inactive means the rest.
Tested on: ACHN renal
Experiment: NCI-60 one-dose screen, 48 h (100 = growth as untreated, 0 = no growth, -100 = all killed)
Conditions: 10 µM unless noted

| Structure (SMILES) | growth |
| --- | --- |
| O=C(CCCCC(=O)N/N=C\c1ccccc1O)N/N=C\c1ccccc1O | 13.2% |
| Cc1ccc(NC(=O)/C=C/c2ccccc2)c(C(N)=O)c1 | 57.7% |
| CN1CCN(CCCOc2cccc3nc(Nc4ccc(Cl)c(F)c4)ccc23)CC1 | 10.5% |
| NC1=C(Cl)C(=O)c2ccc(S(N)(=O)=O)cc2C1=O | -95.6% (active) |
| O=C1c2cc3c(cc2-c2c1c1ccc(Cl)cc1c(=O)n2CCCN1CCOCC1)OCO3 | 13.1% |
| O=C1C=CC(=O)N1c1ccc2c(c1)Cc1cc(F)ccc1-2 | 92.6% |
| FC(F)(F)c1nc2c(NCc3ccc(-c4ccccc4)cc3)cccc2[nH]1 | 81.6% |
| OC(c1cc2cc(Cl)c(Cl)cc2c2cc(C(F)(F)F)ccc12)C1CCCCN1 (stereo unspecified) | -82.5% (active) |
| Brc1ccc(-c2csc(Nc3ccccn3)n2)cc1 | 217% |
| O=C(Cc1ccccc1Nc1c(Cl)cccc1Cl)NN1C(=O)/C(=C/c2ccc(Br)cc2)SC1=S | 104% |
| COc1ccc(C2CC(c3ccc(Cl)cc3)=NN2/C=C2\SC(=S)N(NC(=O)Cc3ccccc3Nc3c(Cl)cccc3Cl)C2=O)cc1 (stereo unspecified) | -34.3% (active) |
| CCOC(=O)c1csc(NC(=O)COc2cccc(/C=C3\CSc4ccccc4C3=O)c2)n1 | 45.5% |
| Cn1cc(-c2nonc2-c2c[nH]c3ccccc23)c2cccnc21 | 60.9% |
| COc1cc(/C=C/c2cc(/C=C/c3ccc(O)c(OC)c3)n(-c3c(C)cccc3C)c(=O)n2)ccc1O | 6.48% (active) |
| COc1cccc(C2=NN3C(C2)c2cc(Br)cc(OC)c2OC32CCN(Cc3ccccc3)CC2)c1 (stereo unspecified) | 102% |
| CC(C)(C)c1cc(C(C)(C)C)cc(S(=O)(=O)Nc2cc3ccccc3cc2C(=O)NCCN)c1 | 70.9% |
| O=C(N(c1ccccc1)c1ccccc1)n1ccc2nc(Cl)nc(Cl)c21 | 65.2% |
| Cc1[nH]c(-c2cc(N)ccc2Cl)c2c1C(=O)CCCC2 | 19.8% |
| NC(=O)c1cc(Cl)ccc1NC(=O)/C=C/c1ccccc1 | 59.8% |
| Cn1ncc2c(=O)nc3c(-c4ccccc4)n[nH]n3c21 | 116% |
| Cn1cc(C(=O)c2nc(-c3c[nH]c4ccc(Br)cc34)no2)c2cc(F)ccc21 | 89.6% |
| Cc1[nH]c(-c2ccc3cc[nH]c3c2)c2c1C(=O)CCCC2 | 41.2% |
| O=C1/C(=C(/c2ccccc2)N2CCOCC2)Cc2ccccc21 | -39.6% (active) |
| Cn1c(NCCc2ccc(O)c(O)c2)nc2c1c(=O)n(Cc1ccc(Cl)c(Cl)c1)c(=O)n2C | 41.8% |
| Cc1nn(-c2ccc(F)cc2)c2ncnc(Oc3ccc(NC(=O)Nc4ccc(Cl)c(C(F)(F)F)c4)cc3)c12 | 102% |

Tested on: CAKI-1 renal
Experiment: as above
Conditions: 10 µM unless noted

| Structure (SMILES) | growth |
| --- | --- |
| C=C1C(=O)O[C@H]2[C@H]1CC/C(COC(=O)c1cc3cc(OC)ccc3[nH]1)=C\CC[C@@]1(C)O[C@@H]21 | -95.1% (active) |
| CC[C@]1(O)C[C@@H]2CN(CCc3c([nH]c4ccccc34)[C@@](C(=O)OC)(c3cc4c(cc3OC)N(C)[C@H]3[C@@](O)(C(N)=O)[C@H](O)[C@]5(CC)[C@@H]6C[C@@H]6CN6CC[C@]43[C@@H]65)C2)C1 | 32.8% |
| Cc1nn(-c2ccc(F)cc2)c2ncnc(Nc3ccc(NC(=O)Nc4ccc(Cl)c(C(F)(F)F)c4)cc3)c12 | 12.4% |
| O=C(N/N=C/c1ccccc1O)c1ccccc1Nc1ccnc(C(F)(F)F)c1 | -15.9% (active) |
| CC(=O)O[C@H]1[C@@H]2OC(=O)C(CSc3ccccc3)[C@@H]2C[C@H]2O[C@]2(C)CC/C=C(\C)CCC[C@@H]1C (stereo partly specified) | 2.92% (active) |
| C#CCOc1ccc2ncnc(N3CCC(NC(=O)CCl)CC3)c2c1 | 71.4% [8.25 µM] |
| CCC(=O)c1ccc(Cl)s1 | 102% |
| O=C1CC[C@H](c2ccc(O)c3c2C(=O)[C@@H]2O[C@@H]2C3=O)c2cccc(O)c21 | 2.61% (active) |
| COc1ccc(S(=O)(=O)N2CC3(COC3)C2)cc1NC(=O)c1[nH]c(C)c2c1CCCCC2=O | 20% |
| O=C1/C(=C/c2ccc3c(c2)OCO3)SC(=S)N1CCc1ccc(O)cc1 | 81% |
| Oc1ccccc1-c1nnc(CNc2ccc(Cl)cc2)o1 | 17% |
| Cc1ccc(OC(=O)c2ccc(Cl)cc2)cc1 | 81.8% |
| O=C(CCCCC(=O)N/N=C\c1ccccc1O)N/N=C\c1ccccc1O | 14.7% |
| Cc1ccc(NC(=O)/C=C/c2ccccc2)c(C(N)=O)c1 | 6.55% (active) |
| CN1CCN(CCCOc2cccc3nc(Nc4ccc(Cl)c(F)c4)ccc23)CC1 | 56.2% |
| NC1=C(Cl)C(=O)c2ccc(S(N)(=O)=O)cc2C1=O | -63.8% (active) |
| O=C1c2cc3c(cc2-c2c1c1ccc(Cl)cc1c(=O)n2CCCN1CCOCC1)OCO3 | 21.4% |
| FC(F)(F)c1nc2c(NCc3ccc(-c4ccccc4)cc3)cccc2[nH]1 | 73.7% |

| Structure (SMILES) | growth |
| --- | --- |
| OC(c1cc2cc(Cl)c(Cl)cc2c2cc(C(F)(F)F)ccc12)C1CCCCN1 (stereo unspecified) | -46.4% (active) |
| Brc1ccc(-c2csc(Nc3ccccn3)n2)cc1 | 84.2% |
| O=C(Cc1ccccc1Nc1c(Cl)cccc1Cl)NN1C(=O)/C(=C/c2ccc(Br)cc2)SC1=S | 100% |
| COc1ccc(C2CC(c3ccc(Cl)cc3)=NN2/C=C2\SC(=S)N(NC(=O)Cc3ccccc3Nc3c(Cl)cccc3Cl)C2=O)cc1 (stereo unspecified) | 62.8% |
| CCOC(=O)c1csc(NC(=O)COc2cccc(/C=C3\CSc4ccccc4C3=O)c2)n1 | 2.32% (active) |
| Cn1cc(-c2nonc2-c2c[nH]c3ccccc23)c2cccnc21 | 39.3% |
| COc1cc(/C=C/c2cc(/C=C/c3ccc(O)c(OC)c3)n(-c3c(C)cccc3C)c(=O)n2)ccc1O | 17.2% |
| COc1cccc(C2=NN3C(C2)c2cc(Br)cc(OC)c2OC32CCN(Cc3ccccc3)CC2)c1 (stereo unspecified) | 90.3% |
| CC(C)(C)c1cc(C(C)(C)C)cc(S(=O)(=O)Nc2cc3ccccc3cc2C(=O)NCCN)c1 | 64% |
| O=C(N(c1ccccc1)c1ccccc1)n1ccc2nc(Cl)nc(Cl)c21 | 53.4% |
| Cc1[nH]c(-c2cc(N)ccc2Cl)c2c1C(=O)CCCC2 | 2.45% (active) |
| NC(=O)c1cc(Cl)ccc1NC(=O)/C=C/c1ccccc1 | 56.5% |
| Cn1ncc2c(=O)nc3c(-c4ccccc4)n[nH]n3c21 | 74.4% |
| Cn1cc(C(=O)c2nc(-c3c[nH]c4ccc(Br)cc34)no2)c2cc(F)ccc21 | 80.1% |
| Cc1[nH]c(-c2ccc3cc[nH]c3c2)c2c1C(=O)CCCC2 | 11.9% |
| O=C1/C(=C(/c2ccccc2)N2CCOCC2)Cc2ccccc21 | -43.5% (active) |
| Cn1c(NCCc2ccc(O)c(O)c2)nc2c1c(=O)n(Cc1ccc(Cl)c(Cl)c1)c(=O)n2C | 62.8% |
| Cc1nn(-c2ccc(F)cc2)c2ncnc(Oc3ccc(NC(=O)Nc4ccc(Cl)c(C(F)(F)F)c4)cc3)c12 | 95.3% |

Source: PubChem BioAssay (NCI)
